The full data set covers some 8,800 targets. This sample favours those with a hit. About 0.5% of all pairs of compound and target were hits.
Experiments:
Assay in all cases: log2 fold change, soluble protein after heating vs DMSO (PISA); higher = thermal stabilisation; K562 lysate, 10 uM; active = over 0.2 and 3.5 SD of the protein, either way, in both replicates (recomputed)
erlotinib = compound: C#Cc1cccc(Nc2ncnc3cc(OCCOC)c(OCCOC)cc23)c1 [erlotinib]
Outline: (§1)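 To prepare the extract, K562 pellets were dounce-homogenised in PBS pH 7.4 with 1 mM MgCl2, giving crude material at 1 mg/mL protein. This was treated with 10 μM compound for 30 min, then heated in aliquots for 3 min over 48°C-58°C before pooling and addition of NP-40 to 0.5% at 4°C. Centrifugation at 21,000xg for 90 min left soluble protein in the supernatant, which TMTpro 16plex LC-MS/MS quantified with equalised channel sums. Results are log-two fold changes in thermal stability compared with solvent controls, from duplicates.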

[1] = compound: C/C(=N\NC(=O)C1=CC(=CC=C1)S(=O)(=O)N2CCOCC2)/C3=C(C=CC(=C3)Cl)O
Outline: as §1

[2] = compound: C1=CC(=CC=C1C2=NC3=C(N2)C=C(C=C3)C(=O)N)OC4=CC=C(C=C4)Cl
Outline: as §1

[3] = compound: C1=CC2=C(C=CC(=C2)/C=C\3/C(=O)NC(=NCC4=CC=CS4)S3)N=C1
Outline: as §1

[4] = compound: C1=CC2=NC=CN=C2C=C1/C=C/3\C(=O)NC(=O)S3
Outline: as §1

[5] = compound: C1=CC=C(C=C1)C2=NC(=C(N2)C3=CC=NC=C3)C4=CC(=C(C=C4)Cl)O
Outline: as §1

[6] = compound: C1=CC=C2C(=C1)C3=NNC4=CC=CC(=C43)C2=O
Outline: as §1

[7] = compound: C1CCN(C1)C(=O)NC2=CC=CC(=C2)NC3=NC=C(C(=N3)NCCC4=CN=CN4)Br
Outline: as §1

[8] = compound: C1CN(CCC1(CC2=CC=C(C=C2)Cl)N)C3=NC=NC4=C3C=CN4
Outline: as §1

IRAK-1-4 Inhibitor I = compound: C1COCCN1CCN2C3=CC=CC=C3N=C2NC(=O)C4=CC(=CC=C4)[N+](=O)[O-] [IRAK-1-4 Inhibitor I]
Outline: as §1

Measured: log2 fold change

EIF2D (UniProt P41214)
Sequence of UniProt P41214 (P41214 whole entry, looked up): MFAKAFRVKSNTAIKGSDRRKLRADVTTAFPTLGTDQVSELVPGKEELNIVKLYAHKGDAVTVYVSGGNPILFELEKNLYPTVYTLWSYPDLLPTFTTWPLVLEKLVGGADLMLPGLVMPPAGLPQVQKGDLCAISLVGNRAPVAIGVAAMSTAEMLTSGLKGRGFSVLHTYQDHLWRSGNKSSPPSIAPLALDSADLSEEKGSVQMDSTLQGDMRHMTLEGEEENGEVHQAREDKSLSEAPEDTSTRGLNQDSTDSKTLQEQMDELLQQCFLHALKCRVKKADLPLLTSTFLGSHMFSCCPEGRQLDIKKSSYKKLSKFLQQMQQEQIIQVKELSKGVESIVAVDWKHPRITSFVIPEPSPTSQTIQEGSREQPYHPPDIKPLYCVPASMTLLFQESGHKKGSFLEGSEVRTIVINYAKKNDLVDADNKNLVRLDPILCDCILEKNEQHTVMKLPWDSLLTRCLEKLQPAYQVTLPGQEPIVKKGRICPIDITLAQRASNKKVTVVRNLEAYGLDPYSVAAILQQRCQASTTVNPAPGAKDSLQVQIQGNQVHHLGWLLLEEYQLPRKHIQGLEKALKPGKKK
inactive: erlotinib 0.048 | [1] 0.019 | [2] -0.017 | [3] 0.054 | [4] 0.001 | [5] 0.008 | [6] -0.016 | [7] 0.025 | [8] 0.021 | IRAK-1-4 Inhibitor I -0.023

FYN (UniProt P06241)
inactive: erlotinib -0.028 | [1] 0.02 | [2] 0.025 | [3] 0.028 | [4] -0.062 | [5] 0.058 | [6] 0.092 | [7] 0.132 | [8] -0.018 | IRAK-1-4 Inhibitor I -0.145

EP400 isoform 5 (UniProt Q96L91)
inactive: erlotinib 0.045 | [1] 0.01 | [2] -0.007 | [3] -0.023 | [4] -0.042 | [5] -0.003 | [6] -0.074 | [7] -0.027 | [8] -0.023 | IRAK-1-4 Inhibitor I -0.005

FAM53B (UniProt Q14153)
Sequence of UniProt Q14153 (Q14153 whole entry, looked up): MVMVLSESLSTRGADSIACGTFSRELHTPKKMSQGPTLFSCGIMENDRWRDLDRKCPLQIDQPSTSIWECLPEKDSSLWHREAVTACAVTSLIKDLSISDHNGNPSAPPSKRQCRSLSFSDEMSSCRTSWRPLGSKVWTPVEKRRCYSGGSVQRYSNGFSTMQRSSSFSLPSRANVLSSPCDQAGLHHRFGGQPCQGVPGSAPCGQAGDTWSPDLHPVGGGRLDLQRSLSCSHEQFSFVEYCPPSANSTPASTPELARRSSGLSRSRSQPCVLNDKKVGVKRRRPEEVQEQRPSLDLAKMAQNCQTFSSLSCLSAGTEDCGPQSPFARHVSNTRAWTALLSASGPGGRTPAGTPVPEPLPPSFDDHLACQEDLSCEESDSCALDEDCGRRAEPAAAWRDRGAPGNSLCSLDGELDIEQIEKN
inactive: erlotinib 0.057 | [1] -0.087 | [2] -0.03 | [3] 0.015 | [4] -0.004 | [5] -0.047 | [6] -0.024 | [7] -0.034 | [8] 0.006 | IRAK-1-4 Inhibitor I 0.203

EXOC4 (UniProt Q96A65)
inactive: erlotinib 0.031 | [1] 0.034 | [2] -0.065 | [3] 0.031 | [4] 0.012 | [5] -0.015 | [6] -0.026 | [7] -0.011 | [8] 0.011 | IRAK-1-4 Inhibitor I -0.009

ERBIN isoform 8 (UniProt Q96RT1)
inactive: erlotinib 0 | [1] -0.002 | [2] -0.008 | [3] 0.044 | [4] -0.032 | [5] -0.001 | [6] -0.034 | [7] 0.007 | [8] 0.023 | IRAK-1-4 Inhibitor I -0.034

EIF2AK2 (UniProt P19525)
inactive: erlotinib 0.02 | [1] 0.011 | [2] -0.055 | [3] -0.072 | [4] 0.003 | [5] 0.005 | [6] -0.039 | [7] -0.013 | [8] 0.016 | IRAK-1-4 Inhibitor I -0.011

FAM83A (UniProt Q86UY5)
Sequence of UniProt Q86UY5 (Q86UY5 whole entry, looked up): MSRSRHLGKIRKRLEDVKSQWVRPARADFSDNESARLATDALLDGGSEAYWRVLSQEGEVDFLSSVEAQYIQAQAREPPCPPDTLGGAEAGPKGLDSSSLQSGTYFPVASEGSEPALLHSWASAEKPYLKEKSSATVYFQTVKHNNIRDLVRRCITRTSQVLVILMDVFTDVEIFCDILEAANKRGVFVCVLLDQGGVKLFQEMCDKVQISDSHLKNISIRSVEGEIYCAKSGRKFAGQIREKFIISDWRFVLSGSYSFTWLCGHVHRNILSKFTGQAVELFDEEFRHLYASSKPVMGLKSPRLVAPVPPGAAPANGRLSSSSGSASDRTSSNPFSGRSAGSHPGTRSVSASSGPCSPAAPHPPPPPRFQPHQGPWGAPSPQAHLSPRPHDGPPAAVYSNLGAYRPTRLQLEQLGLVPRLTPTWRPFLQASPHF
inactive: erlotinib 0 | [1] 0.168 | [2] 0.097 | [3] 0.038 | [4] -0.054 | [5] -0.107 | [6] -0.031 | [7] -0.062 | [8] 0.008 | IRAK-1-4 Inhibitor I 0.019

FIGNL1 (UniProt Q6PIW4)
inactive: erlotinib -0.008 | [1] -0.019 | [2] -0.025 | [3] 0.005 | [4] -0.011 | [5] -0.005 | [6] -0.015 | [7] 0.035 | [8] 0.006 | IRAK-1-4 Inhibitor I 0.008

FAM118B (UniProt Q9BPY3)
inactive: erlotinib -0.004 | [1] 0.051 | [2] 0.004 | [3] 0.061 | [4] 0.03 | [5] -0.01 | [6] -0.012 | [7] 0.013 | [8] -0.004 | IRAK-1-4 Inhibitor I -0.03

FARSA (UniProt Q9Y285)
inactive: erlotinib 0.045 | [1] -0.001 | [2] -0.054 | [3] 0.009 | [4] 0 | [5] 0.119 | [6] -0.005 | [7] 0.009 | [8] -0.023 | IRAK-1-4 Inhibitor I -0.018

GALK1 isoform 2 (UniProt P51570)
Sequence of UniProt P51570 (P51570 whole entry, looked up): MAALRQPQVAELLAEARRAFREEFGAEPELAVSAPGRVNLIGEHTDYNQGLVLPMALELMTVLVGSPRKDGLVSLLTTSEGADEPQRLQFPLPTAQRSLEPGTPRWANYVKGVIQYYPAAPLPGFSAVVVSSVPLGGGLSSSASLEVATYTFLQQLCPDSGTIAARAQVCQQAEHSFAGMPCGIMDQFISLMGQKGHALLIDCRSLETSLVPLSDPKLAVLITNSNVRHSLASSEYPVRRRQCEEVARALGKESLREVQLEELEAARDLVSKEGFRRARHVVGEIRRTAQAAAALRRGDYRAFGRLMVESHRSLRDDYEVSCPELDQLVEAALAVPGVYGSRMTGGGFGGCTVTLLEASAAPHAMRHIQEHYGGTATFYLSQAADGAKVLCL
inactive: erlotinib 0.021 | [1] 0.022 | [2] 0.01 | [3] -0.076 | [4] -0.024 | [5] -0.015 | [6] -0.031 | [7] 0.023 | [8] 0.058 | IRAK-1-4 Inhibitor I 0.042

EEF1AKMT4 (UniProt P0DPD7)
inactive: erlotinib 0.057 | [1] 0.097 | [2] 0.073 | [3] 0.025 | [4] 0.039 | [5] -0.021 | [6] -0.081 | [7] -0.019 | [8] 0.08 | IRAK-1-4 Inhibitor I 0.107

EEF1AKNMT (UniProt Q8N6R0)
Sequence of UniProt Q8N6R0 (Q8N6R0 whole entry, looked up): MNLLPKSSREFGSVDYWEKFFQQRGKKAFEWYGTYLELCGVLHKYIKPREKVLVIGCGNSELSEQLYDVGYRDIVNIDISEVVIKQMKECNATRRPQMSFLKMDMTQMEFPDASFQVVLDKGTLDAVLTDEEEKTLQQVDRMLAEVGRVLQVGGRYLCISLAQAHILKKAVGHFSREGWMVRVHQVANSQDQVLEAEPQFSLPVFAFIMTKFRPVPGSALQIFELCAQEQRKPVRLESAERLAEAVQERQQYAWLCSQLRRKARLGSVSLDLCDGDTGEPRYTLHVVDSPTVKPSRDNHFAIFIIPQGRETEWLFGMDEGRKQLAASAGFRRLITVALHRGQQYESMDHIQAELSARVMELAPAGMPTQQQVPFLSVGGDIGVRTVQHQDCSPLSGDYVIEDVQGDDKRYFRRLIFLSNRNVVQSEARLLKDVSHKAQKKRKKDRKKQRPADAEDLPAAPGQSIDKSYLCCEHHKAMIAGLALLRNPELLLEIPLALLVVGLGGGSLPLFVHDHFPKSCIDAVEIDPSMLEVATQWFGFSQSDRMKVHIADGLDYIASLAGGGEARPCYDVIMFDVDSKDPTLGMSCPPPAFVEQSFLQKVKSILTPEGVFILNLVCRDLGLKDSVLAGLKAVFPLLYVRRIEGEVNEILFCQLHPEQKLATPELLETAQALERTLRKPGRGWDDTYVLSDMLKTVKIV
inactive: erlotinib 0.048 | [1] 0.029 | [2] -0.02 | [3] -0.039 | [4] 0.005 | [5] 0 | [6] -0.065 | [7] 0.011 | [8] 0.053 | IRAK-1-4 Inhibitor I -0.015

DVL2 (UniProt O14641)
inactive: erlotinib 0.012 | [1] -0.028 | [2] 0.011 | [3] -0.015 | [4] 0.03 | [5] -0.055 | [6] -0.029 | [7] 0.001 | [8] 0.067 | IRAK-1-4 Inhibitor I -0.073

FOXJ3 (UniProt Q9UPW0)
inactive: erlotinib 0.018 | [1] 0.085 | [2] -0.015 | [3] -0.001 | [4] 0.014 | [5] 0.032 | [6] -0.01 | [7] -0.035 | [8] -0.013 | IRAK-1-4 Inhibitor I -0.025

EBP (UniProt Q15125)
inactive: erlotinib 0.055 | [1] 0.015 | [2] -0.073 | [3] -0.068 | [4] 0.01 | [5] -0.03 | [6] -0.128 | [7] 0.008 | [8] 0.047 | IRAK-1-4 Inhibitor I 0.086

GABPB1 isoform 3 (UniProt Q06547)
inactive: erlotinib -0.03 | [1] -0.042 | [2] -0.051 | [3] 0.016 | [4] 0.045 | [5] -0.048 | [6] -0.035 | [7] -0.032 | [8] 0.084 | IRAK-1-4 Inhibitor I 0.078

EPB41, A0A2R8Y6D0
inactive: erlotinib 0.134 | [1] 0.064 | [2] -0.187 | [3] -0.012 | [4] -0.004 | [5] 0.066 | [6] -0.004 | [7] -0.042 | [8] 0.054 | IRAK-1-4 Inhibitor I -0.071

EXOC3 (UniProt O60645)
inactive: erlotinib 0.033 | [1] 0.027 | [2] 0.006 | [3] 0.033 | [4] 0.039 | [5] 0.011 | [6] -0.04 | [7] 0.018 | [8] -0.001 | IRAK-1-4 Inhibitor I 0.013

GEMIN2 (UniProt O14893)
inactive: erlotinib 0.032 | [1] 0.047 | [2] -0.001 | [3] 0.053 | [4] 0.028 | [5] 0.015 | [6] -0.11 | [7] -0.007 | [8] 0.011 | IRAK-1-4 Inhibitor I 0.05

EXTL2 (UniProt Q9UBQ6)
inactive: erlotinib -0.02 | [1] -0.037 | [2] 0.072 | [3] 0.103 | [4] -0.443 | [5] 0 | [6] 0.092 | [7] 0.003 | [8] -0.007 | IRAK-1-4 Inhibitor I -0.049

EXOC6 (UniProt Q8TAG9)
Sequence of UniProt Q8TAG9 (Q8TAG9 whole entry, looked up): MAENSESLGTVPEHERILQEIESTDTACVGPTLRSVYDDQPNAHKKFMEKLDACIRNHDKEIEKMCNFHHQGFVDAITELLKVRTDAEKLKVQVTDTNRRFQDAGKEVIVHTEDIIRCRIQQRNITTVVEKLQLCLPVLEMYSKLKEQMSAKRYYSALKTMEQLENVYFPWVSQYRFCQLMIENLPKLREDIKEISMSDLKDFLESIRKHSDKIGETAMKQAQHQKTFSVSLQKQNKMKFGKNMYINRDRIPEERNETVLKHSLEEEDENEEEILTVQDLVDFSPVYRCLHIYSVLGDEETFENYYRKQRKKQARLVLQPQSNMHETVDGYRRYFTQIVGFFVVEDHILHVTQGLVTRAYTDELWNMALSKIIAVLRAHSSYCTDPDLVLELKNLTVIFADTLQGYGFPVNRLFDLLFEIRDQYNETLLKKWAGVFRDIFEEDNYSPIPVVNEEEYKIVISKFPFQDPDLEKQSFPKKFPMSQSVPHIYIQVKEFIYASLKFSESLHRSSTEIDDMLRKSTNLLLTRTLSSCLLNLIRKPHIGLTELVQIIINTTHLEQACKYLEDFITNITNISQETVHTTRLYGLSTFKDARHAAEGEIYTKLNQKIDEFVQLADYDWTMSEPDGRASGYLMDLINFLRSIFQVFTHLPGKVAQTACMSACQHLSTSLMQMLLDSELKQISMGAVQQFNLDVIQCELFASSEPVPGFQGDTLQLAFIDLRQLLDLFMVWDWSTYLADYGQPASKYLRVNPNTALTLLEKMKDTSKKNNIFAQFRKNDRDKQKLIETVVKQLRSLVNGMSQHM
inactive: erlotinib 0 | [1] -0.045 | [2] -0.062 | [3] -0.058 | [4] -0.044 | [5] 0.005 | [6] -0.043 | [7] 0.018 | [8] 0.008 | IRAK-1-4 Inhibitor I 0.013

DST (UniProt Q03001)
inactive: erlotinib 0.025 | [1] -0.035 | [2] 0.046 | [3] -0.03 | [4] -0.042 | [5] 0 | [6] -0.16 | [7] -0.046 | [8] 0 | IRAK-1-4 Inhibitor I 0.04

ERLIN2 (UniProt O94905)
inactive: erlotinib -0.028 | [1] 0.051 | [2] -0.1 | [3] -0.002 | [4] -0.047 | [5] -0.019 | [6] -0.031 | [7] -0.039 | [8] 0.006 | IRAK-1-4 Inhibitor I -0.013

FXR1 (UniProt P51114)
Sequence of UniProt P51114 (P51114 whole entry, looked up): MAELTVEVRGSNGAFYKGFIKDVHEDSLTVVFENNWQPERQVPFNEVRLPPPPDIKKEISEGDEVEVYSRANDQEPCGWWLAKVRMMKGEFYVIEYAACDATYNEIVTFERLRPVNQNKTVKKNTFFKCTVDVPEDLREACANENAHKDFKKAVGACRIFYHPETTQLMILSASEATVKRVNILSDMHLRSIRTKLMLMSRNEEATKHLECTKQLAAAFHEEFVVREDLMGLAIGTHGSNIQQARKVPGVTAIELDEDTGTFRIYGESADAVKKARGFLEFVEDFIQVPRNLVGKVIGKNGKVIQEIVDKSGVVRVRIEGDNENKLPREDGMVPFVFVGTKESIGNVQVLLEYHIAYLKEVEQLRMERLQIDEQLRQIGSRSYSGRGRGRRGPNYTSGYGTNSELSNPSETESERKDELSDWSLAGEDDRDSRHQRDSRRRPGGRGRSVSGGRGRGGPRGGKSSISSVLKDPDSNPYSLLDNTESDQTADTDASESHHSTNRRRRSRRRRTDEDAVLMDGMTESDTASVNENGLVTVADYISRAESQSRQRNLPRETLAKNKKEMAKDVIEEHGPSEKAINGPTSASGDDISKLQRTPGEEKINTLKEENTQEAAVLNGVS
inactive: erlotinib 0.041 | [1] 0.012 | [2] -0.039 | [3] -0.011 | [4] -0.024 | [5] 0.002 | [6] -0.082 | [7] -0.015 | [8] -0.008 | IRAK-1-4 Inhibitor I -0.057

FECH isoform 2 (UniProt P22830)
inactive: erlotinib 0.101 | [1] 0.062 | [2] -0.321 | [3] 0.42 | [4] -0.014 | [5] 0.354 | [6] 0.673 | [7] 0.183 | [8] -0.009 | IRAK-1-4 Inhibitor I 0.644

GEMIN4 (UniProt P57678)
Sequence of UniProt P57678 (P57678 whole entry, looked up): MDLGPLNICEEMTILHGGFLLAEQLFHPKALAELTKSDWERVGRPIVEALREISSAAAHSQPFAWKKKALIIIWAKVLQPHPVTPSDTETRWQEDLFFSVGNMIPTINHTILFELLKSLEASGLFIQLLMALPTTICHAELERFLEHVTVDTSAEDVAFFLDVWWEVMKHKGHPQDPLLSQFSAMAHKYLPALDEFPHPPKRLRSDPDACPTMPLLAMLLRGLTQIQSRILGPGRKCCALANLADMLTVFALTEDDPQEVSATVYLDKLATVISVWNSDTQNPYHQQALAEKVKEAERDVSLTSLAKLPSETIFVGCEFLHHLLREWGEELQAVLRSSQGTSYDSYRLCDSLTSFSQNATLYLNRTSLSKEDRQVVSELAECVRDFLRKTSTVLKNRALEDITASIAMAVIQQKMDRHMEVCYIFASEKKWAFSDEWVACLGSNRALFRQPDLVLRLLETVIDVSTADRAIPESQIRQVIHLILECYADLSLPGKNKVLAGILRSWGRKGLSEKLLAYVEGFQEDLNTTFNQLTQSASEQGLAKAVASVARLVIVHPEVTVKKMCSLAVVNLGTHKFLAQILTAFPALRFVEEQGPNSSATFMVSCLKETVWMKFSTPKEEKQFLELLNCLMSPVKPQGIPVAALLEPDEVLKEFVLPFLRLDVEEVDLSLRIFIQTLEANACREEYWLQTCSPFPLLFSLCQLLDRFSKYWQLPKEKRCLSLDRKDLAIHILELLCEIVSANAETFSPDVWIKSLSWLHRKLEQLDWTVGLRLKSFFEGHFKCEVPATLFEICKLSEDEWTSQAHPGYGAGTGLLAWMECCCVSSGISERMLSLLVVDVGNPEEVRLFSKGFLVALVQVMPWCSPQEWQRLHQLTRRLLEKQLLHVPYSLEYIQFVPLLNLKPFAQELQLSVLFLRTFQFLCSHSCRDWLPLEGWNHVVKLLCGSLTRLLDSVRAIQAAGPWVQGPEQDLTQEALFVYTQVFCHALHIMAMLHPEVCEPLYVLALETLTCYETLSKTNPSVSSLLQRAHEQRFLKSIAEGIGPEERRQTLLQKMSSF
inactive: erlotinib 0.023 | [1] -0.029 | [2] -0.036 | [3] 0.046 | [4] 0.038 | [5] -0.017 | [6] -0.032 | [7] -0.004 | [8] 0.018 | IRAK-1-4 Inhibitor I -0.023

DUS3L (UniProt Q96G46)
inactive: erlotinib -0.009 | [1] -0.001 | [2] 0.048 | [3] 0.059 | [4] 0.013 | [5] 0.032 | [6] -0.013 | [7] -0.012 | [8] -0.007 | IRAK-1-4 Inhibitor I 0.017
